Test results published in PubChem BioAssay (EPA / NIEHS).
“And” between values parts separate entries of the source, which are not always exact repeats. Equal entries are not always repeated. Results filed as inconclusive are left out. The source made the active and inactive calls. How the source made its calls, unless noted: active means hit-call score of the fitted dose curve at least 0.9, where 1 is the maximum; inactive means score below 0.9.

Columns and labels:
[1] = read-out: Pyruvate Dehydrogenase Kinase 4 (PDK4), PDK4 (gene 5166); assay: LTEA_HepaRG_PDK4: Life Technologies and Expression Analysis (LTEA) Assay for Pyruvate Dehydrogenase Kinase 4 (PDK4) using HepaRG (AID 2283525); settings: mRNA level, 48 h; actives raise or lower the signal
Procedure, shortened: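 Readout is qRT-PCR of PDK4 transcript, normalized to three housekeeping genes, with bidirectional fitting against 0.5% DMSO vehicle. Differentiated HepaRG cells were treated 48 h in serum-free induction medium, duplicate wells, eight-point half-log series topping at 100 uM.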

[2] = read-out: NAD(P)H dehydrogenase [quinone] 1 (NQO1), NQO1 (gene 1728); assay: LTEA_HepaRG_NQO1: Life Technologies and Expression Analysis (LTEA) Assay for NAD(P)H dehydrogenase [quinone] 1 (NQO1) using HepaRG (AID 2283526); settings: mRNA level, 48 h; actives raise or lower the signal
Procedure, shortened: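 Transcript induction or suppression is quantified by qRT-PCR in human HepaRG liver cells dosed for 48 hours. Eight half-log concentrations topping at 100 uM are used, with 0.5% DMSO as vehicle and baseline.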

[3] = read-out: Nuclear factor erythroid 2-related factor 2 (Homo sapiens) (UniProt Q16236); assay: LTEA_HepaRG_NFE2L2: Life Technologies and Expression Analysis (LTEA) Assay for Nuclear factor erythroid 2-related factor 2 (NFE2L2) Transcription Factor using HepaRG (AID 2283527); settings: mRNA level, 48 h; actives raise or lower the signal
Procedure, shortened: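 NFE2L2 transcript level was read by qRT-PCR (housekeeping ACTB/GAPDH/POLR2A normalisation) after 48 h chemical treatment of HepaRG in serum-free induction medium. Duplicate 8-point half-log curves, top 100 uM, 0.5% DMSO vehicle; up- or down-regulation fitted against vehicle.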

[4] = read-out: succinate dehydrogenase complex iron sulfur subunit B (SDHB), SDHB (gene 6390); assay: LTEA_HepaRG_SDHB: Life Technologies and Expression Analysis (LTEA) Assay for succinate dehydrogenase complex iron sulfur subunit B (SDHB) using HepaRG (AID 2283528); settings: mRNA level, 48 h; actives raise or lower the signal
Procedure, shortened: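 HepaRG, 48 h exposure, 8-pt half-log series from 100 uM in 0.5% DMSO, duplicates. Readout: SDHB mRNA by Fluidigm qRT-PCR vs housekeeping genes; bidirectional fit relative to DMSO.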

[5] = read-out: Signal transducer and activator of transcription 3 (Homo sapiens) (UniProt P40763); assay: LTEA_HepaRG_STAT3: Life Technologies and Expression Analysis (LTEA) Assay for Signal transducer and activator of transcription (STAT3) using HepaRG (AID 2283529); settings: mRNA level, 48 h; actives raise or lower the signal
Procedure, shortened: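 STAT3 transcript quantified by qRT-PCR against three housekeeping genes (ACTB, GAPDH, POLR2A), fitted both directions relative to DMSO. HepaRG cultures exposed 48 h to eight half-log concentrations, top 100 uM, 0.5% DMSO, serum-free induction medium.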

[6] = read-out: solute carrier (SLCO1B1), SLCO1B1 (gene 10599); assay: LTEA_HepaRG_SLCO1B1: Life Technologies and Expression Analysis (LTEA) Assay for solute carrier (SLCO1B1) using HepaRG (AID 2283530); settings: mRNA level, 48 h; actives raise or lower the signal
Procedure, shortened: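 SLCO1B1 transcript levels were quantified by TaqMan qRT-PCR using three housekeeping genes for normalization. This followed 48 h chemical exposure (100 uM top, half-log, 8 points, 0.5% DMSO) of HepaRG liver cells, with gain or loss fitted relative to DMSO.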

[7] = read-out: sulfotransferase 2A1 (SULT2A1), SULT2A1 (gene 6822); assay: LTEA_HepaRG_SULT2A1: Life Technologies and Expression Analysis (LTEA) Assay for sulfotransferase 2A1 (SULT2A1) using HepaRG (AID 2283531); settings: mRNA level, 48 h; actives raise or lower the signal
Procedure, shortened: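 Expression change of SULT2A1, by qRT-PCR with three housekeeping-gene normalization, was scored bidirectionally versus DMSO. Cells: differentiated HepaRG, dosed in duplicate for 48 h across 8 points, highest 100 µM, half-log dilution, 0.5% DMSO.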

[8] = read-out: Transforming Growth Factor (TGFA), TGFA (gene 7039); assay: LTEA_HepaRG_TGFA: Life Technologies and Expression Analysis (LTEA) Assay for Transforming Growth Factor (TGFA) using HepaRG (AID 2283532); settings: mRNA level, 48 h; actives raise or lower the signal
Procedure, shortened: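 TGFA transcript quantified by qRT-PCR (Fluidigm arrays) against three housekeeping genes, after 48 hours chemical treatment of HepaRG cells. Top concentration 100 uM with half-log dilutions, 8 points, duplicates, 0.5% DMSO.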

[9] = read-out: Transforming Growth Factor (TGFB1), TGFB1 (gene 7040); assay: LTEA_HepaRG_TGFB1: Life Technologies and Expression Analysis (LTEA) Assay for Transforming Growth Factor (TGFB1) Transporter using HepaRG (AID 2283533); settings: mRNA level, 48 h; actives raise or lower the signal
Procedure, shortened: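 TGFB1 transcript measured by qRT-PCR with normalisation to three housekeeping genes (ACTB, GAPDH, POLR2A); human HepaRG line treated in duplicate for 48 hr with an 8-point series topping at 100 uM, 0.5% DMSO vehicle, bidirectionally fitted.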

TIMP1, TIMP1 (gene 7076) = assay: LTEA_HepaRG_TIMP1: Life Technologies and Expression Analysis (LTEA) Assay for TIMP1 using HepaRG (AID 2283534); settings: mRNA level, 48 h; actives raise or lower the signal
Procedure, shortened: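 Bidirectional change in TIMP1 transcript versus 0.5% DMSO, measured by TaqMan qRT-PCR with three housekeeping genes for normalization. HepaRG human liver cells dosed 48 h in duplicate, top concentration 100 uM with half-log dilutions.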

[10] = read-out: Tumor necrosis factor receptor 1 (TNFRSF1A), TNFRSF1A (gene 7132); assay: LTEA_HepaRG_TNFRSF1A: Life Technologies and Expression Analysis (LTEA) Assay for Tumor necrosis factor receptor 1 (TNFRSF1A) using HepaRG (AID 2283535); settings: mRNA level, 48 h; actives raise or lower the signal
Procedure, shortened: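 mRNA measured by qRT-PCR (TaqMan, Fluidigm arrays) against ACTB/GAPDH/POLR2A housekeepers after 48 h chemical exposure of HepaRG cells. Top concentration 100 uM, half-log 8-point series, duplicates; vehicle 0.5% DMSO, both fit directions.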

[11] = read-out: Thyroid Hormone Responsive (THRSP), THRSP (gene 7069); assay: LTEA_HepaRG_THRSP: Life Technologies and Expression Analysis (LTEA) Assay for Thyroid Hormone Responsive (THRSP) using HepaRG (AID 2283536); settings: mRNA level, 48 h; actives raise or lower the signal
Procedure, shortened: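 THRSP transcript quantified by Fluidigm qRT-PCR against three housekeeping genes after 48 h chemical exposure of HepaRG cells in serum-free induction medium; eight-point half-log series, top 100 uM, 0.5% DMSO vehicle, duplicate wells.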

[12] = read-out: Cellular tumor antigen p53 (Homo sapiens) (UniProt P04637); assay: LTEA_HepaRG_TP53: Life Technologies and Expression Analysis (LTEA) Assay for Tumor Protein P53 (TP53) using HepaRG (AID 2283537); settings: mRNA level, 48 h; actives raise or lower the signal
Procedure, shortened: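 HepaRG, 48 h exposure, top 100 uM, half-log 8-point, 0.5% DMSO vehicle, duplicates. Read: TP53 mRNA by TaqMan qRT-PCR, normalised to ACTB/GAPDH/POLR2A; bidirectional fit vs DMSO.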

[13] = read-out: UDP glucuronosyltransferase (UGT1A1), UGT1A1 (gene 54658); assay: LTEA_HepaRG_UGT1A1: Life Technologies and Expression Analysis (LTEA) Assay for UDP glucuronosyltransferase (UGT1A1) using HepaRG (AID 2283538); settings: mRNA level, 48 h; actives raise or lower the signal
Procedure, shortened: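 Cells are plated, cultured 48 h, switched to serum-free induction medium, then dosed 48 h at eight concentrations (max 100 uM, 0.5% DMSO). RNA is isolated and UGT1A1 expression measured by qRT-PCR; changes versus DMSO are fitted in both directions.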

[14] = read-out: UDP glucuronosyltransferase (UGT1A6), UGT1A6 (gene 54578); assay: LTEA_HepaRG_UGT1A6: Life Technologies and Expression Analysis (LTEA) Assay for UDP glucuronosyltransferase (UGT1A6) using HepaRG (AID 2283539); settings: mRNA level, 48 h; actives raise or lower the signal
Procedure, shortened: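 Expression was quantified by TaqMan qRT-PCR on Fluidigm arrays with ACTB/GAPDH/POLR2A normalization and bidirectional fitting against 0.5% DMSO. HepaRG cells (~100,000/well) were treated in duplicate for 48 h at eight half-log concentrations up to 100 uM in serum-free induction medium.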

[15] = read-out: X-box binding protein 1 (XBP1), XBP1 (gene 7494); assay: LTEA_HepaRG_XBP1: Life Technologies and Expression Analysis (LTEA) Assay for X-box binding protein 1 (XBP1) using HepaRG (AID 2283540); settings: mRNA level, 48 h; actives raise or lower the signal
Procedure, shortened: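 XBP1 transcript by qRT-PCR (housekeeping-normalized: ACTB, GAPDH, POLR2A) after 48 h chemical treatment of HepaRG cells, 8-point half-log series topping at 100 uM, vehicle 0.5% DMSO. Gain and loss of signal fitted relative to DMSO.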

[16] = LTEA_HepaRG_LDH_cytotoxicity: Cytotoxicity Assessment in the Life Technologies and Expression Analysis (LTEA) Assay (AID 2283563; active means hit-call score of the fitted dose curve at least 0.9, where 1 is the maximum;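 on AC50: LDH activity released into spent culture medium as a marker of cell death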)
Procedure, shortened: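 LDH release into culture medium read after 48 h chemical treatment of HepaRG cells. Duplicate wells, eight-point half-log series topping at 100 uM, 0.5% DMSO vehicle and baseline.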

[17] = TOX21_p53_BLA_p2_viability: Viability Assessment in the Tox21 HCT-116 p53 Agonism Beta-lactamase Assay, Phase 2 (AID 2283591; active means hit-call score of the fitted dose curve at least 0.9, where 1 is the maximum;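 further: compound exposure lasted 16 h at 37 °C; actives lower the ATP signal meaning cytotoxicity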)
Procedure, shortened: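 Cytotoxicity readout: CellTiter-Glo ATP luminescence, 30 min at room temperature, after the beta-lactamase read. Cells were HCT116 exposed 16 h at 37C to compounds pin-transferred at 217-fold dilution from DMSO stocks.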

[18] = molecular target: Cellular tumor antigen p53 (Homo sapiens) (UniProt P04637); assay: TOX21_p53_BLA_p2_ratio: Tox21 HCT-116 p53 Agonism Beta-lactamase Assay, Ratio, Phase 2 (AID 2283592; active means hit-call score of the fitted dose curve at least 0.9, where 1 is the maximum)
Procedure, shortened: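 Read-out is the blue/green (460/530 nm, 405 nm excitation) ratio after 2 h CCF4-AM loading, fitted as gain versus DMSO. Compounds, pinned at 217-fold dilution from DMSO stocks, stayed 16 h on HCT-116 beta-lactamase reporter cells seeded 5 h earlier.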

[19] = ATG_XTT_Cytotoxicity: Cytotoxicity Assessment in the Attagene TRANS-FACTORIAL HepG2 Assay (AID 2283584; active means hit-call score of the fitted dose curve at least 0.9, where 1 is the maximum)
Procedure, shortened: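 Viability endpoint from XTT after 24 h chemical exposure of reporter-transfected human HepG2 liver cells; signal loss fitted relative to DMSO negative control.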

Measured: AC50

Nuclear factor erythroid 2-related factor 2 (Homo sapiens), sequence (Q16236 whole entry, looked up): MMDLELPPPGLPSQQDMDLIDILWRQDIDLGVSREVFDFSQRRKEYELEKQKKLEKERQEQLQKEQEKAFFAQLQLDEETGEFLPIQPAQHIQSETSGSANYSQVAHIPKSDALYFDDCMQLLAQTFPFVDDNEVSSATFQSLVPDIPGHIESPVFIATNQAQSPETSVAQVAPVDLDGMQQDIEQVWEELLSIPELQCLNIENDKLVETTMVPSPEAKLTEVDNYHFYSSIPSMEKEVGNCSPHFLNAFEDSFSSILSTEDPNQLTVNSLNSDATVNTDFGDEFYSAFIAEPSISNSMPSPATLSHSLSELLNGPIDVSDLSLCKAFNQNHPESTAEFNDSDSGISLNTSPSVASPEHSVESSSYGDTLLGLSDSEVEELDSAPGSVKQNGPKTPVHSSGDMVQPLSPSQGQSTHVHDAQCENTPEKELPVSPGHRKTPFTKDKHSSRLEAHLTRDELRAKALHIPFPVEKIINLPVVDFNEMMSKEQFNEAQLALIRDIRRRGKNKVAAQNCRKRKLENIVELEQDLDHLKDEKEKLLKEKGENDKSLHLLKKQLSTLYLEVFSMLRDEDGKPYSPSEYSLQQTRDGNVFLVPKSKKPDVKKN
Signal transducer and activator of transcription 3 (Homo sapiens), sequence (P40763 whole entry, looked up): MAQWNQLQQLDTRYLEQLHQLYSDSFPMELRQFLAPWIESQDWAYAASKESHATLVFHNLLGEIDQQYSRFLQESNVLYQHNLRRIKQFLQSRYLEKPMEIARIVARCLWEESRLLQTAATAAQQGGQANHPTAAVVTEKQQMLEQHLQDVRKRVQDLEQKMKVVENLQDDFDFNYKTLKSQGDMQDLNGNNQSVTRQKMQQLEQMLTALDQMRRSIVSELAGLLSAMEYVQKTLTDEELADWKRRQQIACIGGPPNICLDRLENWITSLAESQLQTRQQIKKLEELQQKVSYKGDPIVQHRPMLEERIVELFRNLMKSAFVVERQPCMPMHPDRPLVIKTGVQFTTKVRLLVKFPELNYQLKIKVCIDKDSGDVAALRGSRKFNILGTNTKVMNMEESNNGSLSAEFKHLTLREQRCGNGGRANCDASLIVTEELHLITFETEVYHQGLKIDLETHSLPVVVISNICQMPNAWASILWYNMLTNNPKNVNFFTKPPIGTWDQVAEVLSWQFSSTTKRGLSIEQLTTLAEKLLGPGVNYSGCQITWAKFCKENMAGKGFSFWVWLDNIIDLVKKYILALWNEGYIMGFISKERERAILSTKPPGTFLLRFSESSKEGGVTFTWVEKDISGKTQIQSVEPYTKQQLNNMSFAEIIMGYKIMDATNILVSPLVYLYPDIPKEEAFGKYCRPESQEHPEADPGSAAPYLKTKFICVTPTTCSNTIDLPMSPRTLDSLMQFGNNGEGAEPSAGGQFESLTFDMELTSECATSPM
Cellular tumor antigen p53 (Homo sapiens), sequence (P04637 whole entry, looked up): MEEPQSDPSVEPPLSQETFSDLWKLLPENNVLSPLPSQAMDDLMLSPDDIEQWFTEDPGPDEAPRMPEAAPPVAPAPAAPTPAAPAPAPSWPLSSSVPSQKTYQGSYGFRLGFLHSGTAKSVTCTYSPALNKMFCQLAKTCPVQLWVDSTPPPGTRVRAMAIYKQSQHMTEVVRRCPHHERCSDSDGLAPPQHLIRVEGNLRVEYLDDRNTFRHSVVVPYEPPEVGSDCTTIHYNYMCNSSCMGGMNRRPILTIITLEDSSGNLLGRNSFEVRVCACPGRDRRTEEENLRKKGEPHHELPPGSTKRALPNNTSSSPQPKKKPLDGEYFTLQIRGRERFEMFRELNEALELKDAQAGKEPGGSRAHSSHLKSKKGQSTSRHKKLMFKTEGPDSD

CC(C)CCO
not listed: [19]
inactive: all other assays above

CC(C)CCCCCCCOC(=O)CCCCC(=O)OCCCCCCCC(C)C
not listed: TIMP1, TIMP1 (gene 7076) | [11]
inactive: all other assays above

O=c1n(CC2CO2)c(=O)n(CC2CO2)c(=O)n1CC1CO1 (stereo not drawn)
active: [12] 90.1 µM | [18] 19.6 µM and 9.81 µM and 20.5 µM
not listed: [7]
inactive: all other assays above

O=C1CCC(N2C(=O)c3ccccc3C2=O)C(=O)N1 (stereo not drawn)
not listed: [7]
inactive: all other assays above

C1N2CN3CN1CN(C2)C3
not listed: [7]
inactive: all other assays above

CC(=O)c1ccc2c(c1)[C@H](NC(=O)c1ccc(F)cc1)[C@@H](O)C(C)(C)O2
active: [13] 22.6 µM
not listed: TIMP1, TIMP1 (gene 7076) | [18] | [19]
inactive: all other assays above

CC(O)CN(CCN(CC(C)O)CC(C)O)CC(C)O (stereo not drawn)
active: [3] 12.6 µM
inactive: all other assays above

CCc1cc(SCc2sc(-c3ccc(C(F)(F)F)cc3)nc2CN2CCN(c3ccc(OC)cc3)CC2)ccc1OCC(=O)O
active: [1] 92.2 µM | [2] 8.39 µM | [3] 91.8 µM | [4] 93.7 µM | [5] 93.3 µM | [6] 7.63 µM | [7] 5.72 µM | [8] 6.99 µM | [9] 28.9 µM | TIMP1, TIMP1 (gene 7076) 94 µM | [10] 5 µM | [12] 7.74 µM | [13] 7.28 µM | [14] 7.77 µM | [15] 94 µM | [16] 16.2 µM | [17] 7.48 µM | [18] 46.1 µM

CC(C)=CCCC(C)CCO (stereo not drawn)
not listed: [11]
inactive: all other assays above

CCCN(C1CCN(C(=O)C2CCNCC2)CC1)[C@@H]1CCc2ccc(OC)cc2C1
active: [5] 0.256 µM | [6] 79.4 µM | [7] 83.5 µM | [13] 69.3 µM | [14] 81 µM | [15] 28.2 µM | [16] 76.1 µM
not listed: TIMP1, TIMP1 (gene 7076) | [11]
inactive: all other assays above

COc1ccc(/C=C/S(=O)(=O)NC(=O)c2ccc(C)cc2Cl)cc1
active: [1] 6.62 µM | [18] 28 µM
not listed: TIMP1, TIMP1 (gene 7076) | [11]
inactive: all other assays above

CC(=O)OCCC(C)C
inactive: all assays above

Clc1nc(Cl)c(Cl)c(Cl)c1Cl
not listed: TIMP1, TIMP1 (gene 7076)
inactive: all other assays above
